Activity calls are given as the source filed them. The calls were made as follows: active = hit-call score of the fitted dose curve at least 0.9, where 1 is the maximum; inactive = score below 0.9.

22 compounds from PubChem BioAssay (EPA / NIEHS) can be followed below.

In assay [1] the target is Nuclear respiratory factor 1 (Homo sapiens) (UniProt Q16656). The assay is described as follows: ATG_NRF1_CIS: Attagene CIS-FACTORIAL HepG2 Assay for human Nuclear Respiratory Factor 1 (NRF1) Orphan Gene (AID 2282987). The settings on record: HepG2 NRF1 cis-element reporter, Attagene multiplex; actives raise or lower the signal. Put shortly:
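Using DMSO as baseline, gain- or loss-of-signal was fitted for reporter mRNA levels in HepG2 cells transiently transfected with cis-regulated reporter units. Samples were taken 24 h after dosing and read by RT-PCR with capillary electrophoresis.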

Assay [2] in a line: ATG_NFI_CIS: Attagene CIS-FACTORIAL HepG2 Assay for human Nuclear Factor I (NFI) (AID 2282989). The settings on record: HepG2 cis-regulatory reporter, NFI response element transcription; actives raise or lower the signal. The method, boiled down:
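Read-out: reporter mRNA via RT-PCR plus capillary electrophoresis with fluorescence detection. Transiently transfected HepG2 (endogenous TF activity on cis promoters), 24 h compound exposure; gain or loss of signal fitted against DMSO.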

In assay [3] the target is Myc proto-oncogene protein (Homo sapiens) (UniProt P01106). The assay is described as follows: ATG_Myc_CIS: Attagene CIS-FACTORIAL HepG2 Assay for human Myelocytomatosis (Myc) Proto-Oncogene Transcription Factor (AID 2282990). The settings on record: HepG2, Attagene cis-reporter transcription factor activity; actives raise or lower the signal. The method, boiled down:
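Cells of the HepG2 human liver line bear multiple cis-driven reporter transcription units. Reporter mRNA after 24 h exposure is reverse-transcribed, amplified, labelled and resolved by capillary electrophoresis, with gain- or loss-of-signal fitting relative to DMSO.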

The nature of assay [4]: ATG_NF_kB_CIS: Attagene CIS-FACTORIAL HepG2 Assay for human Nuclear Factor Kappa B (NF-kB) (AID 2282991). The settings on record: HepG2 Attagene cis-factorial NF-kB reporter mRNA; actives raise or lower the signal. Put shortly: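 Endpoint from a 52-component multiplexed HepG2 reporter panel: cis-regulated transcription units transiently transfected, 24 h dosing, reporter mRNA quantified by RT-PCR and capillary electrophoresis, scored as increase or decrease against DMSO.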

Assay [5] in a line: ATG_NRF2_ARE_CIS: Attagene CIS-FACTORIAL HepG2 Assay for human Nuclear Factor Erythroid 2 Related Factor 2 (NFR2) response to Antioxidant Response Elements (ARE) (AID 2282992).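 As to AC50: reporter mRNA level measured by RT-PCR and capillary electrophoresis fluorescence.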 The settings on record: HepG2 Attagene ARE/NRF2 reporter, transcription factor activity; actives raise or lower the signal. Put shortly:
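HepG2 cells transiently transfected with multiplexed cis-element reporter constructs, 24 h after chemical dosing; reporter mRNA quantified by RT-PCR, fluorescent primer extension, HpaI digestion and capillary electrophoresis. Bidirectional fit relative to DMSO.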

Assay [6] can be described thus: ATG_Oct_MLP_CIS: Attagene CIS-FACTORIAL HepG2 Assay for human Octamer-Binding Transcription Factor (Oct) (AID 2282993). As to conditions: HepG2 Attagene cis-factorial Oct reporter, mRNA; actives raise or lower the signal. Put shortly: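 Read-out: reporter mRNA via RT-PCR plus capillary electrophoresis of 6-FAM-labelled fragments. Transiently transfected HepG2, 24 h exposure, endogenous TF activity on cis elements. Gain or loss of signal fitted relative to DMSO.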

Assay [7] has as its target Cellular tumor antigen p53 (Homo sapiens) (UniProt P04637). The assay is described as follows: ATG_p53_CIS: Attagene CIS-FACTORIAL HepG2 Assay for human p53 Transcription Factor (AID 2282994). As to conditions: HepG2 p53 cis-element reporter, Attagene mRNA; actives raise or lower the signal. The method, boiled down: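 HepG2 cells transiently transfected with cis-regulated multiple reporter transcription units, dosed 24 h. Reporter mRNA measured by RT-PCR, 6-FAM primer extension, HpaI digestion and capillary electrophoresis; bidirectional fit relative to DMSO.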

Assay [8] in a line: BSK_3C_TissueFactor: BioMAP Diversity Plus: 3C Assay for Tissue Factor Biomarker Activity (AID 2282997). As to conditions: BioMAP 3C HUVEC, tissue factor biomarker readout; actives raise or lower the signal. Put shortly:
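Values derive from bidirectional curve fitting against DMSO of Tissue Factor ELISA signals, taken 24 h after dosing primary human umbilical vein endothelial cells.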

Assay [9] in a line: BSK_3C_uPAR: BioMAP Diversity Plus: 3C Assay for Urokinase-type plasminogen activator receptor (uPAR) Biomarker Activity (AID 2282998). As to conditions: BioMAP 3C HUVEC, uPAR biomarker ELISA; actives raise or lower the signal. Put shortly:
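HUVEC primary cells; 24 h post-dose; uPAR by ELISA; gain or loss of signal fitted bidirectionally vs DMSO baseline.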
(In general: An ELISA detects its analyte on a solid surface through an enzyme-linked reagent.)

A short description of assay [10]: BSK_3C_VCAM1: BioMAP Diversity Plus: 3C Assay for Vascular cell adhesion molecule 1 (VCAM1) Biomarker Activity (AID 2282999). The settings on record: BioMAP 3C HUVEC, VCAM1 ELISA, cytokine-stimulated; actives raise or lower the signal. Put shortly: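 Endothelial cells from human umbilical vein are treated with test chemical. At 24 h, VCAM-1 is measured by ELISA, and responses in either direction are fitted relative to DMSO.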

Sequence of Myc proto-oncogene protein (Homo sapiens) (P01106 whole entry, looked up): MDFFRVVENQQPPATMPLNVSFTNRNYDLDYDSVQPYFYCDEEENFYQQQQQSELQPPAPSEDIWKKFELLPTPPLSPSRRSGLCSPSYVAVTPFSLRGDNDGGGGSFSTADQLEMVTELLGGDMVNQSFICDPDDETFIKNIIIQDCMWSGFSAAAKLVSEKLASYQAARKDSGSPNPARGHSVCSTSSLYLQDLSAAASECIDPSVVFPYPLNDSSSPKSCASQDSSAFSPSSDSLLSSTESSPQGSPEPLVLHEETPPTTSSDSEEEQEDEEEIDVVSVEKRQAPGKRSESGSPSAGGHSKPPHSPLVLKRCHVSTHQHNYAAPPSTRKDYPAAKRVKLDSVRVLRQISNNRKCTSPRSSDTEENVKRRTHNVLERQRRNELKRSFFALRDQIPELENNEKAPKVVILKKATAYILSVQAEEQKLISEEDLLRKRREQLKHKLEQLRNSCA
Sequence of Cellular tumor antigen p53 (Homo sapiens) (P04637 whole entry, looked up): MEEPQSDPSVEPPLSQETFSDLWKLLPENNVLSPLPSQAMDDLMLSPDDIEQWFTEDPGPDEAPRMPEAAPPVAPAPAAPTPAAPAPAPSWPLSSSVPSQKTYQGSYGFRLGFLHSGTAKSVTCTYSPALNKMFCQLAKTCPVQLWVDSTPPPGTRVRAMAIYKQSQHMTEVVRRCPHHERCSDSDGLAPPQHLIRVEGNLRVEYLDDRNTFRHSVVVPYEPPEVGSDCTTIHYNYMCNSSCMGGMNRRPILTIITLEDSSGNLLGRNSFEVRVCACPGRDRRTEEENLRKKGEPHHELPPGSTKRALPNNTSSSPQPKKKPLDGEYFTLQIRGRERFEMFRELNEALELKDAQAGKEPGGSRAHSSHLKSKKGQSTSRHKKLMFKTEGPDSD
Sequence of Nuclear respiratory factor 1 (Homo sapiens) (Q16656 whole entry, looked up): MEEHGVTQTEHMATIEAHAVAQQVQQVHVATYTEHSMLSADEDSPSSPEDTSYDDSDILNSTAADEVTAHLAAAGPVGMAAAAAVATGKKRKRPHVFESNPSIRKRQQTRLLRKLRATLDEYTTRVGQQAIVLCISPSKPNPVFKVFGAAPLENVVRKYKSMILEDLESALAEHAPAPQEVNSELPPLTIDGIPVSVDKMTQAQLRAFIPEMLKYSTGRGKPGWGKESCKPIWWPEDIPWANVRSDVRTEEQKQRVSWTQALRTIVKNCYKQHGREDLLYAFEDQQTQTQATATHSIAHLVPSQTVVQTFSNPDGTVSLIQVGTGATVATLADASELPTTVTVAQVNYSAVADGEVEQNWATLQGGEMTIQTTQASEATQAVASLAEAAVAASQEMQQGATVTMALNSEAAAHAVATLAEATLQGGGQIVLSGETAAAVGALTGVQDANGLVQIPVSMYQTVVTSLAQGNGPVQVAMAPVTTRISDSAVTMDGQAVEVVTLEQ

On to `Cc1cccc(C)c1O`, for which the compound was called inactive in assay [1], in assay [2], in [3], in [4], in [5] and in [6]. Besides, the compound was classed as inactive in assay [7], in assay [8], in assay [9] and in assay [10].

Regarding `CCCCCCC(=O)OCC`, the compound was classed as inactive in assay [1], in assay [2], in assay [3], in [4], in assay [5] and in [6]. In addition, the call in assay [7], in [8], in [9] and in [10] was inactive.

In the case of `CCc1c(C(=O)NN2CCCCC2)nn(-c2ccc(Cl)cc2Cl)c1-c1ccc(Br)cc1`, the AC50 is 7.79 µM (active) in assay [1]; 1.53 µM (active) in [5]; 11.7 µM (active) in [8]; 6.7 µM (active) in assay [9]; 11.1 µM (active) in [10]. Besides, the result in assay [2], in assay [3], in [4], in [6] and in [7] was inactive.

`COCCOCCOC`: the outcome in assay [1], in [2], in assay [3], in assay [4], in assay [5] and in assay [6] was inactive. In addition, the compound was classed as inactive in [7], in assay [8], in assay [9] and in assay [10].

In the case of `COc1cc(-c2nc(NC(=O)c3cc4cc(C)cc(C)c4n3CC(=O)O)sc2CCC2CCCCC2)c(OC)cc1Cl`, the call in [1], in [3] and in [7] was inactive. Moreover, the AC50 was 27 µM (active) in [2]; 26.7 µM (active) in assay [4]; 3.45 µM (active) in assay [5]; 5.48 µM (active) in assay [6]; 2.98 µM (active) in assay [8]; 2.92 µM (active) in assay [9]. In [10], the AC50 is 4.86 µM (active).

For `COc1cc(/C=C/C(=O)CC(=O)/C=C/c2ccc(O)c(OC)c2)ccc1O`, the compound was called inactive in assay [1] and in assay [3]. For the same compound, the AC50 in assay [2] is 33.4 µM (active); in assay [4], 33.4 µM (active); in assay [5] it was 8.71 µM (active); in assay [6], 33.4 µM (active); in [7], 50.2 µM (active).

For the compound `CNC(=O)[C@H]1O[C@@H](n2cnc3c(NCc4cc(Cl)ccc4OCc4cc(C)no4)ncnc32)[C@H](O)[C@@H]1N`, the compound was called inactive in assay [1], in [2], in assay [3], in assay [4], in assay [5] and in [6]. Besides, the compound was classed as inactive in assay [7], in assay [8], in assay [9] and in assay [10].

As to `CC1=C(/C=C/C(C)=C/C=C/C(C)=C/CO)C(C)(C)CCC1`, the result in [1], in [2], in assay [4], in [6], in assay [7] and in [8] was inactive. For the same compound, in assay [9], the outcome was inactive. Further, the AC50 in assay [3] is 139 µM (active); in assay [5], 44.2 µM (active); in assay [10] it was 33 µM (active).

As to `CNCc1cc(F)ccc1Oc1ccc(Cl)c(Cl)c1`, the outcome in [1], in assay [2], in assay [3], in [4], in [5] and in assay [6] was inactive. Moreover, the call in assay [7] and in assay [10] was inactive. The AC50 in assay [8] was 12.5 µM (active); in assay [9] it was 30.9 µM (active).

Take `COc1cc(C=O)ccc1O`: the result in assay [1], in assay [2], in assay [3], in assay [4], in [5] and in assay [6] was inactive. Moreover, the compound was classed as inactive in assay [7], in [8], in assay [9] and in assay [10].

With `CCCCN(CCCC)CCCC`, the outcome in assay [1], in [2], in assay [3], in [4], in [5] and in [6] was inactive. In addition, the result in [7], in assay [8], in [9] and in assay [10] was inactive.

As for `Cc1ccc(C(C)C)c(O)c1`, the compound was classed as inactive in assay [1], in [2], in assay [3], in assay [4], in assay [6] and in [7]. In addition, the result in assay [9] and in assay [10] was inactive. Also, the AC50 in assay [5] is 100 µM (active); in assay [8] it was 1.38 µM (active).

Turning to `CCCCCCCC=O`, the call in assay [1], in assay [2], in [3], in [4], in assay [5] and in assay [6] was inactive. The compound was called inactive in assay [7], in assay [8], in [9] and in assay [10].

For `CC(C)c1ccc(C(=O)N=C(N)N)cc1S(C)(=O)=O`, the result in assay [1], in assay [2], in assay [3], in assay [4], in assay [5] and in assay [6] was inactive. The compound was called inactive in assay [7], in assay [8], in assay [9] and in assay [10].

In the case of `COc1cccc2c1C(=O)c1c(O)c3c(c(O)c1C2=O)C[C@@](O)(C(=O)CO)C[C@@H]3O[C@H]1C[C@H](N)[C@H](O)[C@H](C)O1`, the outcome in assay [1] and in assay [2] was inactive. Moreover, the AC50 in assay [3] was 2.48 µM (active); in assay [4] it was 0.653 µM (active); in [5] it was 1.56 µM (active); in assay [6], 0.719 µM (active); in assay [7] it was 2.24 µM (active).

For `Oc1ccc2c(c1)OC[C@@H](N1CCC(O)(c3ccc(F)cc3)CC1)[C@H]2O`, the compound was classed as inactive in [1], in assay [2], in assay [3], in [4], in [7] and in assay [8]. The result in assay [9] and in [10] was inactive. The AC50 in [5] was 23.4 µM (active); in assay [6], 27.1 µM (active).

`CC(CO)OC(C)CO` (centres undefined) (tested in a mixture with another compound): the compound was classed as inactive in [1], in [2], in assay [3], in assay [4], in assay [5] and in assay [6]. Moreover, the compound was called inactive in [7], in assay [8], in [9] and in assay [10].

`CC1(C)CC(N=C=O)CC(C)(CN=C=O)C1` (centres undefined): the compound was classed as inactive in assay [1], in [2], in [3], in assay [4], in [5] and in assay [6]. For the same compound, the compound was classed as inactive in assay [7], in assay [8], in [9] and in assay [10].

`COC(=O)c1ccc(O)cc1`: the result in assay [1], in assay [2], in assay [3], in assay [4], in assay [5] and in assay [6] was inactive. The call in [7], in [8], in assay [9] and in assay [10] was inactive.

Turning to `COc1ccc(C)cc1N`, the compound was classed as inactive in assay [1], in assay [2], in assay [3], in [4], in [5] and in assay [6]. Moreover, the call in assay [7], in assay [8], in assay [9] and in [10] was inactive.

As for `CN[C@H]1CC[C@@H](c2ccc(Cl)c(Cl)c2)c2ccc(S(N)(=O)=O)cc21`, the compound was called inactive in assay [1], in assay [2], in assay [3], in assay [4], in assay [5] and in [6]. The compound was classed as inactive in assay [7]. Also, the AC50 in [8] was 33.4 µM (active); in [9], 14.3 µM (active); in assay [10] it was 30.4 µM (active).

Consider `C1CCC(SSC2CCCCC2)CC1`, for which the compound was classed as inactive in [1], in [3], in assay [4], in [6], in [7] and in assay [9]. In addition, the AC50 in [2] is 161 µM (active); in assay [5], 75.5 µM (active); in assay [8] it was 20 µM (active); in assay [10], 26.5 µM (active).

By AC50 is commonly meant the concentration at which the activity in the assay is half-maximal.
